Screening results as filed in PubChem.
NALP3 yeast inh: inhibitors of NALP3 inflammasome in yeast | Yeast reconstituted NLRP3/ASC/caspase-1, beta-gal luminescence, 24 h | inhibition, % at 10 µM | 330,000 compounds, 0.39% hits;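 active = inhibition of 50% or more; inactive = inhibition below 50%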;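 note: plate controls were induced DMSO wells for no effect and uninduced yeast grown without galactose for full effect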
Bfl-1 A1 inh: inhibitors of the anti-apoptotic protein A1, read as caspase activation; caspase activation, % (no concentration beside the values); 330,000 compounds, 0.066% hits; MEF A1-2A-BIM cells, Caspase-Glo 3/7 luminescence, 3 h; percent of clofoctol response, vehicle zero;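 active = over half of replicate activation scores above 10%, or exactly half above 10 with the replicate mean above 10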
CHT PAM: allosteric activators of human choline transporter CHT. CHT-expressing cells, membrane potential dye, choline EC20; hits give high values; LV-AA mutant CHT in HEK293 cells. B-score at 10 µM. 310,000 compounds, 0.49% hits. AID 488977. Q9GZV3;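 active = initial fluorescence not abnormally high and integrated response B-score, plate-corrected, over 3 SD above library mean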
Target sequence (Q9GZV3 whole entry, looked up): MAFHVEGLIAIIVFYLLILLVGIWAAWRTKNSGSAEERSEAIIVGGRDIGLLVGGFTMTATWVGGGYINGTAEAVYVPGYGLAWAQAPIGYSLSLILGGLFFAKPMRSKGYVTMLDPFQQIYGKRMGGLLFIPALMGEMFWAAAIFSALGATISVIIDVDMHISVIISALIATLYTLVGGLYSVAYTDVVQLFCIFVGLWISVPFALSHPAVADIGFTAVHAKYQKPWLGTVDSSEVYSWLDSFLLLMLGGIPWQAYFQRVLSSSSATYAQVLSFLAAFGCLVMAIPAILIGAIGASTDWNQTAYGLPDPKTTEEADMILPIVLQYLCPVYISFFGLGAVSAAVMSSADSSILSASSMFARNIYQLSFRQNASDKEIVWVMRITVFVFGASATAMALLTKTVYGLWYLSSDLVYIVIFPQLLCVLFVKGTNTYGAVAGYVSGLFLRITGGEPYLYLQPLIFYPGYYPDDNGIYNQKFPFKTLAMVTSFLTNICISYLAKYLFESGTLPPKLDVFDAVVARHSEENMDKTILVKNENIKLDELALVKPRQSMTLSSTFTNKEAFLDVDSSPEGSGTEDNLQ
SUMO Mot1 rescue: inhibitors of SUMOylation pathway: yeast Mot1-301 growth rescue; S. cerevisiae Mot1-301 growth rescue, ATP luminescence, 38.5C; percent above DMSO median, 100 means doubled; growth rescue, % at 18.8 µM; 320,000 compounds, 1% hits;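 active = every valid replicate shows activation above 250% relative to neutral control wells; inactive = the rest, any valid replicate at or below 250%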;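 note: OY570 slx delta 5 strain wells were the positive control but not used for scaling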
CHT block: inhibits the human high affinity choline transporter; CHT-expressing cells, membrane potential dye, choline response; hits give low values; Q9GZV3; 310,000 compounds, 0.86% hits; B-score at 10 µM;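 active = B-score over 3 SD under the library average, and starting fluorescence ratio not unusually high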;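 note: choline stimulus applied at its EC90 after an EC20 pre-addition; B-score computed on integrated fluorescence ratio after choline addition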
NALP1 inh: blocks the NALP1 inflammasome reconstituted in yeast; inhibition, % at 10 µM; 280,000 compounds, 0.61% hits; S. cerevisiae NALP1/ASC/caspase-1 growth, X-gal OD620, 72 h; in the data active = inhibition mostly above about 24%, no sharp cut-off; inactive = mostly below about 32%
CHT activ conf: human CHT activation, confirmatory screen; shares compounds with CHT PAM; AID 504833; activation, % at 10 µM; CHT-expressing cells, membrane potential dye fluorescence (FDSS); % of choline EC20–EC90 response window; HEK293 expressing CHT LV-AA mutant; choline added at its EC20; 2,500 compounds, 91% hits;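 active = primary screen active, with duplicate mean activation above negative control mean plus 3 SD, cut at about 11% in these data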
HEK293 MP dye: CHT activator counter-screen hit in parental HEK293 cells; membrane potential dye fluorescence (FDSS); measured after EC20 choline addition; AID 623908; 2,500 compounds, 62% hits; shares compounds with CHT PAM; ratio readout change at 10 µM, hits read low;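 active = duplicate-averaged ratio beyond 3 SD from buffer wells, up or down, though filed actives are nearly all decreases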
* = called active by the depositor; i = inactive; x = no result shown. Sampled rows, rich in hits. Any-hit rate of the full collection: about 3%.

SMILES | NALP3 yeast inh | Bfl-1 A1 inh | CHT PAM | SUMO Mot1 rescue | CHT block | NALP1 inh | CHT activ conf | HEK293 MP dye
COc1ccc(Cc2nccc3cc(OC)c(OC)cc23)cc1OC | 23.3 | 0.0 | 8.64* | -3.9 | i | 12.2 | 58.5* | -65.9*
O=P(OCC(F)(F)C(F)F)(N1CCCCC1)N1CCCCC1 | 3.0 | 0.3 | i | -10.5 | i | x | x | x
CN(C)c1cccc2c(C#N)ccc(N(C)C)c12 | 17.8 | -0.7 | 7.77* | -13.4 | i | -5.9 | 66.2* | -69.5*
COc1ccc(CCNCc2ccc(C)s2)cc1OC | 22.1 | 0.0 | i | x | i | 2.4 | x | x
CN1CCN(C(=O)O[C@H]2c3nccnc3C(=O)N2c2ccc(Cl)cn2)CC1 | 18.2 | 0.4 | 6.87* | -11.4 | i | 6.6 | 83.8* | -44.3*
COc1c2c(cc3c1OCO3)CC[N+](C)=C2 | -3.7 | 1.1 | 9.22* | -1.5 | i | 3.1 | 57.5* | -60.4*
CCOC(=O)c1cncn1C(C)c1ccccc1 (stereo not drawn) | -1.0 | 0.6 | i | 4.2 | i | 9.0 | x | x
CCOc1ccccc1-n1c(O)c(C=NCCCN(CC)CC)c(=O)[nH]c1=O | -0.5 | -0.3 | i | 252.0 | i | -2.2 | x | x
O=[N+]([O-])c1ccc(N2CCCC2)c2ncccc12 | 41.5 | -1.0 | i | -17.5 | i | 1.1 | x | x
CC1CN(c2ccc([N+](=O)[O-])c3cccnc23)CC(C)N1 (stereo not drawn) | -1.9 | -0.6 | i | 7.3 | i | -3.0 | 47.9* | -83.6*
Cc1cccc(NP(=O)(Oc2ccccc2)Oc2ccccc2)c1C | -12.3 | 1.0 | i | 48.1 | i | 9.3 | x | x
COc1ccc(N/N=C/c2c(O)n(-c3ccc(C)c(C)c3)c(=O)[nH]c2=O)cc1 | 38.5 | 0.8 | i | 42.7 | i | 27.0 | x | x
O=C(O)c1[nH]c(=O)[nH]c(=O)c1F | 1.6 | 0.0 | i | 37.3 | i | 0.1 | x | x
CN1C(=O)CN=C(c2ccccc2)c2cc([N+](=O)[O-])ccc21 | x | x | x | x | x | -8.0 | x | x
COc1ccc(C2NCc3ccc4c(c3-n3cccc32)OCO4)cc1O (stereo not drawn) | -14.4 | 1.0 | 11.2* | -7.0 | i | 16.5 | 16.2* | i
CCCOC(=O)c1ccc(-[n+]2c(-c3ccccc3)cc(-c3ccccc3)cc2-c2ccccc2)cc1 | 10.8 | 0.0 | 9.3* | 0.9 | i | x | 17.7* | i
CCOC(=O)c1ccc2c(c1)n(Cc1ccccc1)c(C)[n+]2CC | 13.9 | 2.4 | 8.06* | -4.5 | i | 3.5 | 46.8* | -50.9*
Nc1c([N+](=O)[O-])cc(F)c(N2CCNCC2)c1Br | -2.2 | -0.1 | i | 3.0 | i | 37.3 | 43.0* | -55.3*
COC(=O)C1=C(c2ccc3ccccc3c2)C[C@@H]2CC[C@H]1N2C(=O)NC1CC1 | -1.2 | 0.3 | x | -2.4 | x | x | x | x
COc1ccc2[nH]c3c(c2c1)CCN=C3C | 12.9 | 1.1 | 7.11* | 5.4 | i | x | 46.8* | -45.5*
O=[N+]([O-])c1cccc2c([N+](=O)[O-])cccc12 | -0.4 | 0.3 | x | -13.5 | x | x | x | x
Cc1ccccc1NP(=O)(Oc1ccccc1F)Oc1ccccc1F | -40.5 | 0.2 | 6.29* | -12.5 | i | 18.0 | 9.9* | i
CCOP(=O)(OCC)C(NC(=O)c1ccccc1C)C(Cl)(Cl)Cl (stereo not drawn) | 13.0 | 1.7 | i | -17.5 | i | 17.3 | x | x
CN1CCN(c2c(F)cc([N+](=O)[O-])c(N)c2Br)CC1 | -2.7 | -0.1 | 6.65* | 1.7 | i | -29.7 | 45.9* | -48.9*
Cc1nonc1OCCNCCNc1ccc([N+](=O)[O-])c2cccnc12 | 14.3 | -1.0 | i | -11.3 | i | -3.2 | 30.0* | -62.6*
CCNCCNc1ccc([N+](=O)[O-])c2cccnc12 | 5.7 | 0.0 | 6.31* | 7.6 | i | 18.2 | 26.9* | -65.8*
O=C1/C(=C\c2ccc(Cl)cc2Cl)N2CCC1CC2 | 7.6 | 0.2 | i | -6.7 | i | 2.6 | x | x
COc1ccc(OC)c(N2Cc3ccccc3C2=N)c1 | 1.9 | -0.2 | i | 23.3 | i | 9.8 | x | x
COc1ccc(-c2cc(-c3ccccc3)[n+](C)c(-c3ccccc3)c2)cc1 | 17.4 | 0.8 | i | 1.2 | i | -10.3 | 34.9* | i
